Compound activity from PubChem BioAssay.
Hits are enriched below; roughly 1.4% of the tested compounds scored in any of these assays.
IL-2 act: IL-2 activation | hit rate 0.065% among 360,000 | IL-2 activation reporter assay, cell-based qHTS; stimulated with anti-CD3/CD4/CD28 beads; in transgenic mouse T cells | activation, % (series mostly up to about 46 µM); in the data active means activation above about 50%; inconclusive means mostly about 30% to 49%; further: 0% is about no effect
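Unstimulated transgenic mouse T cells, 750 per well, received compound and, after 60 minutes, anti-CD3/anti-CD4 bead plus anti-CD28 stimulation. EGFP and DsRed were quantified after 18 hours.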
N370S GC: N370S glucocerebrosidase modulation, Gaucher chaperone candidate. P04062. N370S GC spleen homogenate, 4MU-glucoside fluorescence. Potency, µM (highest dose often 59.4 µM), for inactives: at the highest dose activity change, negative = inhibition, actives largely listed as inhibitors. hit rate 0.092% among 330,000;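 further: potency means the concentration at half of the fitted maximal effect; 0% = full enzyme activity and -100% = no enzyme basal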
BRCA1 expr act: activators of BRCA1 expression | hit rate 1.1% among 380,000 | MCF7-BRCA1-FFLuc reporter, luminescence, 48 h; response scale: scaled: vehicle 0%, 10 µM genistein 100% | Potency, µM (highest dose often 46.1 µM), for inactives: top-dose activation, hits mostly activators; further: potency means the concentration at half of the fitted maximal effect; nearly all actives have a fitted effect of over 80% in size
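48 h compound treatment of MCF7-BRCA1-FFLuc cells (phenol-red free MEM, 37 °C), then 15 min with luciferase substrate and luminescence imaging.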
Nrf2 ARE act: activators of Nrf2 (ARE) signaling; Potency, µM (highest dose often 46.1 µM), for the others: at the highest dose activation, actives largely listed as activators; hit rate 0.31% among 410,000; AREc32 ARE-luciferase reporter (MCF7-derived line), luminescence, 24 h; further: potency means the concentration at half of the fitted maximal effect; % of control where 0% means no effect; nearly all actives have a fitted effect of over 65% in size
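Quantitative high-throughput format: AREc32 reporter cells, 1000 per well, received compound by pin transfer and were incubated 24 hr at 37 deg C, 5% CO2, before Steady-Glo luminescence detection.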
a7 integrin act: activators of alpha7 integrin expression for muscular dystrophy; alpha7betagal myoblasts, beta-gal FDG fluorescence, 48 h; Potency, µM (series often up to 38.3 µM), inactives show at the top dose activation, usual class: activators; hit rate 0.064% among 350,000; AID 624291;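 further: potency means the concentration at half of the fitted maximal effect; 100% = response of the positive control SU9516; nearly all actives have a fitted effect of over 60% in size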
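Alpha7betagal+/- myoblasts (passage 13) were plated 16-24 hr, then exposed to compounds (1:260 dilution of DMSO stock) for 48 hours at 37C. After MPER lysis, β-galactosidase reporter activity was read as FDG fluorescence (ex 480/em 540) after 30 minutes.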
Chronic BCR inh: inhibitors of chronic active B-cell receptor signaling; ABC-DLBCL IkBa-CBG/CBR reporter, luminescence ratio, 4 h; Potency, µM (top dose mostly 46.1 µM), inactives show at the top dose activity change, negative = inhibition, usual class: inhibitors; hit rate 0.05% among 340,000; AID 493014; active means well fitted inhibition curve with a large enough effect in the signal ratio, with a control signal flat, not every such curve was filed as active; inconclusive means small, poorly fitted or top-dose-only effect, or effect the other way, or a change in a side signal; the % refers to the signal ratio;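 further: potency means the concentration at half of the fitted maximal effect; plate controls were basal doxycycline-induced cells for no effect and cells given 10 µM MG132 for full effect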
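Cell line TMD8 (human ABC DLBCL), stably expressing tet-inducible CBG68-IkBa fusion and CBR; IMDM/0.5% FBS; cpd up to 46 uM; dox induction, 4 h, 37C/5% CO2; dual luminescence; green/red ratio; MG132 control.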
Numbers without * were called inactive; u = inconclusive; x = not tested or not shown; [ ] = another dose, or the depositor's remark. Unless noted, the call rests on the fitted dose curve; in most records, active means well fitted curve in the direction sought with a large enough effect; inconclusive means small, poorly fitted or top-dose-only effect, or another doubt; inactive means no such curve, though single readings can be large; an effect the other way counts as inactive or inconclusive.

SMILES	IL-2 act	N370S GC	BRCA1 expr act	Nrf2 ARE act	a7 integrin act	Chronic BCR inh
CCc1ccc(-c2cn(C3CCCCC3)c(=S)[nH]2)cc1	-5	-6%	0%	2%	-11%	-22%
CC(=O)Oc1ccccc1-c1nc(/C=C/c2ccccc2)no1	0	16%	61%	11µM*	8%	u
CC(C)Oc1ccc(C(=O)NC2CCS(=O)(=O)C2)cc1 (centres undefined)	-1	1%	0%	0%	-13%	0%
COc1cccc(C(N)=O)c1	0	x	5%	1%	23%	x
O=C(NCc1ccccc1)c1cc(C2CCCN(C(=O)c3ccccc3)C2)on1 (centres undefined)	0	x	5%	-1%	x	x
O=C(NCCN1C(=O)S/C(=C\c2cccs2)C1=O)[C@H](Cc1ccccc1)N1C(=O)c2ccccc2C1=O	x	-3%	x	x	x	4%
CCCCCCC#CC1C=CC(OC(=O)OCC)C(COC(=O)OCC)O1 (centres undefined)	x	-5%[12.8 µM]	x	x	x	x
C#Cc1ccc([C@H]2C=C(C(=O)N3CCN(Cc4ccccc4)CC3)O[C@@H](OCc3ccc(CO)cc3)C2)cc1	-1	5%	-48%	7%	22%	7%
Cc1ccc2nc(NC(=S)NC(=O)c3ccco3)sc2c1	-3	6%	18%	u	23%	u
CC(=O)NCCC(=O)Nc1sc2c(c1-c1nc3ccccc3[nH]1)CCCC2	-1	2%	-19%	25%	2%	15%
Cc1ccc(CONC(=O)c2ccccc2Cl)cc1	-2	4%	73%	0%	10%	u
Cc1ccc(/C=N/NC(=O)c2ccc3c(c2)OCCO3)s1	-2	4%	2.5µM*	0%	3%	u
O=C(Nc1ccc(Cl)cc1N1CCOCC1)C1CCCO1 (centres undefined)	0	1%	2%	0%	9%	0%
CC(C)Cn1c(C(C)C)nc([N+](=O)[O-])c1S(=O)(=O)c1ccc(F)cc1	-3	-22%	-54%	22µM*	-65%	u
O=S(=O)(Nc1ccc2nc(-c3ccc(Br)o3)[nH]c2c1)c1ccccc1	x	3%	x	x	x	u
O=C(NCc1ccc2c(c1)OCO2)Nc1ccc(F)cc1	0	-3%	10µM*	3%	-6%	-13%
COc1ccc(CNC(=O)CN(c2ccc(C)cc2)S(=O)(=O)c2c(C)n[nH]c2C)cc1	x	x	-13%	0%	x	x
O=C(C[n+]1c2ccccc2cc2ccccc21)c1ccc(F)cc1	x	x	2%	x	x	x
COCCSc1nnc(NC(=O)C(C)(C)C)s1	1	-4%	5.6µM*	-1%	1%	-1%
O=C(COc1ccccc1C(=O)Nc1ccccc1)Nc1cccc(Cl)c1	x	x	-39%	x	x	x
COc1ccc(N2C(=O)c3ccccc3NC2c2ccc(OC)c(COc3ccccc3F)c2)cc1 (centres undefined)	x	x	80%	x	x	x
CN1/C(=C\C(=O)c2cccs2)Sc2ccccc21	-2	-19%	-35%	4µM*	10%	u
O=C(COc1ccc(Cl)cc1Cl)Nc1ccc(-c2ccc(N3CCOCC3)nn2)cc1	-1	1%	86%	0%	-5%	6%
CN1CCN(C(=O)c2ccc(COc3ccc(C(C)(C)C)cc3)o2)CC1	-1	-3%[12.8 µM]	3.5µM*	7%	-28%	-2%
CSc1nsc(N/N=C/c2ccc3c(c2)OCO3)c1C#N	0	-2%	4µM*	6%	13%	u
SMILES	IL-2 act	N370S GC	BRCA1 expr act	Nrf2 ARE act	a7 integrin act	Chronic BCR inh
Cc1cnn(CCC(=O)NNC(=S)NCC(C)C)c1	0	8%	6%	0%	14%	18µM*
Clc1ccccc1OCc1nc(-c2ccncc2)no1	0	9%	5µM*	0%	5%	u
CO[C@@H]1COC(=O)CC=C[C@@H](C)[C@@H]2C=C[C@H](O)[C@@H](COC(=O)C/C=C\[C@H]1C)O2	x	10%[12.8 µM]	x	x	x	x
Cc1nn(C)c(Sc2ccccc2N)c1[N+](=O)[O-]	-1	-6%	-30%	14µM*	-33%	u
c1csc(-c2ccc3ccccc3n2)c1	1	4%	7.1µM*	18µM*	10%	0%
Nc1c(C(=O)c2cccs2)oc2ccccc12	-1	16%	4%	u	-14%	-1%
Cc1ccc(S(=O)(=O)CNC(=S)c2ccc3ccccc3c2)cc1	0	27%	27%	5%	13%	u
CNc1nc(-c2ccc3c(c2)CCN3C(=O)c2ccccc2C)cs1	-2	-20%	2µM*	4%	1%	-3%
COc1ccc(NC(=O)N2CCc3ccccc3C2)cc1	1	-1%	7.9µM*	0%	9%	-6%
CS(=O)(=O)Cc1cccc(C(=O)NN(c2ccccc2)c2ccccc2)c1	0	0%	-6%	-1%	13µM*	-9%
O=C(COc1ccccc1)Nc1nc2c(s1)CCCC2	0	23%	3.2µM*	15%	19%	3%
Cc1cc2c(s1)c1cnn(CC(=O)N3CCOCC3)c(=O)c1n2C	x	x	14%	x	x	x
O=C(CCc1ccccc1)Nc1nc2c(F)cc(F)cc2s1	-2	5%	10µM*	4%	5%	u
CC(C(=O)Nc1ccccc1C(F)(F)F)n1nc(-c2ccccc2)c2c(c1=O)CCCC2 (centres undefined)	x	x	-33%	6%	x	x
COc1ccccc1C1=NC(c2ccc(F)cc2)N=C1C (centres undefined)	-3	-7%	13µM*	3%	u	u
O=S(=O)(c1ccccc1Cl)N1CCN(c2nc(-c3ccccc3)nc3ccccc23)CC1	x	x	-22%	x	x	x
O=C(OCc1ccccc1)/C(=C/c1cccc2ccccc12)NC(=O)c1ccccc1	-4	7%	-15%	0%	u	-10%
Fc1ccc(CCNc2ncnc3nc[nH]c23)cc1	x	x	28%	x	x	x
COc1ccc(Nc2nc(C)c(C(C)=O)s2)cc1	0	x	13µM*	18%	x	x
CNS(=O)(=O)c1ccc2c(c1)C(=O)c1cc(S(=O)(=O)NC)ccc1CC2	-1	x	0%	0%	x	0%
Nc1nc(-c2ccccc2)c(N=Nc2ccc(Cl)cc2)s1	0	2.5µM*	-26%	u	-4%	u
CCOC(=O)/C=C(\C)N1N=C(c2ccccc2)CC1c1ccccc1 (centres undefined)	1	2%	26%	13µM*	-46%	u
C=C(C)CSc1nncn1/N=C/c1ccc(OC)cc1	4	-19%	7.9µM*	-1%	20%	-19%
Cc1cc(C(=O)COC(=O)c2ccc([N+](=O)[O-])o2)c(C)n1CC1CCCO1 (centres undefined)	1	-3%	48%	16µM*	-41%	5%
CC1Oc2ccccc2OC1C(=O)Nc1ccccn1 (centres undefined)	-3	-1%	-57%	7.1µM*	1%	-3%
